The panel holds about 83,000 compounds, 20% with a hit somewhere; the sample as a whole holds those more often.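 A percent growth of 40 corresponds to 60% growth inhibition; 0 means no net growth; -100 means all cells died. Active threshold: below 10.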 Calls of active or inactive are those of the source.
How the values were obtained:
Assay in all cases: NCI-60 one-dose screen, 48 h (100 = growth as untreated, 0 = no growth, -100 = all killed)
Details in all cases: 10 µM unless noted
NCI-H23 lung = system: NCI-H23 lung
NCI-H226 lung = system: NCI-H226 lung
NCI-H322M lung = system: NCI-H322M lung
HOP-62 NSCLC = system: HOP-62 NSCLC
NCI-H460 lung = system: NCI-H460 lung
HOP-92 NSCLC = system: HOP-92 NSCLC
NCI-H522 lung = system: NCI-H522 lung
A549/ATCC NSCLC = system: A549/ATCC NSCLC
786-0 renal = system: 786-0 renal
COLO 205 colon = system: COLO 205 colon

Measured: growth

O=C1CCC(=O)CC1
inactive: NCI-H23 lung 103% | NCI-H226 lung 101% | NCI-H322M lung 110% | HOP-62 NSCLC 102% | NCI-H460 lung 104% | HOP-92 NSCLC 87.4% | NCI-H522 lung 91.2% | A549/ATCC NSCLC 91.4% | 786-0 renal 104% | COLO 205 colon 115%

CC(C)NC[C@@H](C(=O)N1CCN(c2ncnc3c2[C@H](C)C[C@H]3O)CC1)c1ccc(Cl)cc1
active: HOP-92 NSCLC 2.39% | 786-0 renal 4.37%
inactive: NCI-H23 lung 58.7% | NCI-H226 lung 56.2% | NCI-H322M lung 55.6% | HOP-62 NSCLC 54% | NCI-H460 lung 29.3% | NCI-H522 lung 53% | A549/ATCC NSCLC 38% | COLO 205 colon 20.2%

O=C1C=CC2(NN=C(c3ccccc3)N2c2ccccc2)c2cccc(O)c21 (stereo not given)
inactive: NCI-H226 lung 51.9% | NCI-H322M lung 83.9% | HOP-62 NSCLC 21.5% | NCI-H460 lung 34.1% | HOP-92 NSCLC 117% | NCI-H522 lung 28.7% | A549/ATCC NSCLC 14.8% | 786-0 renal 102% | COLO 205 colon 80.8%
active: NCI-H23 lung 9.65%

CNC(=O)c1ccccc1Nc1nc(Nc2ccc3c(c2OC)CCC[C@H](N2CCN(CCO)CC2)C3)ncc1Cl
active: NCI-H322M lung 5.21% | HOP-62 NSCLC -48.7% | NCI-H460 lung 0.445% | HOP-92 NSCLC -30.7% | NCI-H522 lung -47.9% | A549/ATCC NSCLC -31.7% | 786-0 renal -66.1% | COLO 205 colon -64.7%
inactive: NCI-H23 lung 16.3% | NCI-H226 lung 28.6%

C=CC(=O)N(C)[C@H]1C[C@H]2OC(C)(C1OC)n1c3ccccc3c3c4c(c5c6ccccc6n2c5c31)C(=O)NC4 (stereo not given in full)
active: NCI-H23 lung 4.64% | NCI-H226 lung -60.7% | NCI-H322M lung 6.29% | HOP-62 NSCLC -15.4% | NCI-H460 lung 1.35% | HOP-92 NSCLC -21.8% | NCI-H522 lung -54.5% | A549/ATCC NSCLC 9.49% | 786-0 renal -74.2% | COLO 205 colon -75.3%

Cn1cc(-c2cnn3c(N)c(Br)c([C@@H]4CCCNC4)nc23)cn1
inactive: NCI-H23 lung 39.6% | NCI-H226 lung 60% | NCI-H322M lung 48.2% | HOP-62 NSCLC 28.8% | NCI-H460 lung 35% | HOP-92 NSCLC 54.6% | NCI-H522 lung 28.4% | A549/ATCC NSCLC 41.5% | 786-0 renal 37% | COLO 205 colon 14.3%

O=C(NO)c1ccc(Cn2c(=O)n(-c3ccccc3F)c(=O)c3ccccc32)cc1
active: NCI-H23 lung -40.4% | HOP-62 NSCLC 8.43% | NCI-H522 lung -60.3% | A549/ATCC NSCLC 5.07% | COLO 205 colon -58.3%
inactive: NCI-H226 lung 17.6% | NCI-H322M lung 26.2% | NCI-H460 lung 19% | HOP-92 NSCLC 23.2% | 786-0 renal 33.3%

CCc1nc(C(N)=O)c(Nc2ccc(N3CCC(N4CCN(C)CC4)CC3)c(OC)c2)nc1NC1CCOCC1
active: HOP-92 NSCLC -25.2% | NCI-H522 lung 1.52% | COLO 205 colon -46.5%
inactive: NCI-H23 lung 32.5% | NCI-H226 lung 38.2% | NCI-H322M lung 43.3% | HOP-62 NSCLC 16.9% | NCI-H460 lung 17.2% | A549/ATCC NSCLC 12.4% | 786-0 renal 10.2%

C/C(=N\NC(=O)Cn1c(-c2ccc(S(C)(=O)=O)cc2)nc2ccccc21)c1ccc(Cl)cc1
inactive: NCI-H23 lung 86.9% | NCI-H226 lung 83.4% | NCI-H322M lung 94.8% | HOP-62 NSCLC 88.6% | NCI-H460 lung 97.3% | HOP-92 NSCLC 98.3% | NCI-H522 lung 75.5% | A549/ATCC NSCLC 77.6% | 786-0 renal 102% | COLO 205 colon 93.4%

O=C(CNc1nc2ccccc2s1)Nc1ccc(-c2nc3ccccc3s2)cc1
inactive: NCI-H23 lung 88.9% | NCI-H226 lung 92.4% | NCI-H322M lung 92.3% | HOP-62 NSCLC 104% | NCI-H460 lung 99.8% | HOP-92 NSCLC 99.8% | NCI-H522 lung 91.2% | A549/ATCC NSCLC 100% | 786-0 renal 102% | COLO 205 colon 112%

Cc1cc(C(O)CN(C)C)cc2c1ccc1cc(C(C)C)ccc12 (stereo not given)
inactive: NCI-H23 lung 30.1% | NCI-H226 lung 33.6% | HOP-62 NSCLC 50.2% | A549/ATCC NSCLC 32.9% | 786-0 renal 14.5%
active: NCI-H322M lung -10.1% | NCI-H460 lung -35.7% | HOP-92 NSCLC 5.86% | NCI-H522 lung -25% | COLO 205 colon -78.1%

COc1ccc(/C(C)=C(\c2ccc(Cl)cc2)c2ccc(OCCN3CCCCCC3)cc2)cc1
inactive: NCI-H23 lung 51.3% | NCI-H226 lung 60.6% | NCI-H322M lung 79.5% | HOP-62 NSCLC 48.4% | NCI-H460 lung 32.3% | HOP-92 NSCLC 79.5% | NCI-H522 lung 51.5% | A549/ATCC NSCLC 39.4% | 786-0 renal 59.7% | COLO 205 colon 17.2%

NC1(c2ccc(-c3nc4ccn5c(=O)[nH]nc5c4cc3-c3ccccc3)cc2)CCC1
active: NCI-H522 lung 5.02% | 786-0 renal 9.74% | COLO 205 colon -19.8%
inactive: NCI-H23 lung 73.5% | NCI-H226 lung 67.7% | NCI-H322M lung 59.2% | HOP-62 NSCLC 50.3% | NCI-H460 lung 23.6% | HOP-92 NSCLC 23.2% | A549/ATCC NSCLC 32.8%
